# Assay outcomes from PubChem.
# Compounds with a hit are over-represented: about 4% of the library has one in this group of screens.
# BoNT A protease – BoNT A light chain protease inhibition | multiplex microsphere protease substrate cleavage, flow cytometry | inhibition, % at 10 µM | 0.17% of 360,000 active; also: plate controls were buffer without enzyme for full effect and enzyme alone for no effect
# MazEF act – increases E. coli MazEF RNase cleavage of RNA; FAM/BHQ RNA-DNA oligo cleavage fluorescence, 5 h; activation, % at 20 µM; P0AE70; 0.32% of 350,000 active; in the data active = activation above about 50%
# BoNT F protease – BoNT F light chain protease inhibition | Multiplex microsphere protease cleavage assay, flow cytometry | inhibition, % at 10 µM | 0.22% of 360,000 active; in the data active = inhibition above about 35%, passing the limit was not always enough; inconclusive = no clear call, values can overlap the other calls; also: plate controls were buffer without enzyme for full effect and enzyme alone for no effect
# Autofluor counter – flagged as autofluorescent in microsphere protease counterscreen; compound autofluorescence counterscreen, microsphere flow cytometry; stronger effect = higher value; fluorescence intensity (no concentration beside the values); 3.1% of 360,000 active; in the data active = fluorescence intensity above about 16000; inconclusive = no clear call, values can overlap the other calls
# Anthrax LF inh2 – inhibitors of Bacillus anthracis lethal factor protease | multiplex microsphere protease cleavage assay, LF | inhibition, % at 10 µM | 0.12% of 360,000 active | AID 588501; also: plate controls were buffer without enzyme for full effect and enzyme alone for no effect
# VHR inh abs – inhibitors of human VHR1 phosphatase (DUSP3); P51452; recombinant VHR phosphatase, pNPP absorbance; inhibition, % at 13.3 µM; 0.52% of 290,000 active; in the data active = inhibition above about 50%
# The depositor's hits bear a star; ? = inconclusive; · = no result shown. Rule as the data show it, unless noted: active = inhibition above about 30%; inconclusive = no clear call, values can overlap the other calls; inactive = below that.
SMILES,BoNT A protease,MazEF act,BoNT F protease,Autofluor counter,Anthrax LF inh2,VHR inh abs
O=C1c2ccccc2-c2cc(Br)ccc2NC1O (stereo not given),0,-16,-14,3457,-11,·
COc1ccc(CCCc2nnc(SCC(=O)Nc3cccc(C)c3)o2)cc1,0,-3,-6,8263,-1,2
CC1(C)CC(N2CCCCC2)=CC(=[N+]2CCCCC2)C1,-2,2,0,27656*,6,18
CCOC(=O)c1c(NC(=O)CSc2nncs2)sc(C)c1C,0,0,4,2452,-4,24
Cc1cc2c(cc1S(=O)(=O)N1CC(C)CC(C)C1)OCC(=O)N2 (stereo not given),-1,6,-9,6520,-1,13
CCCCNC(=O)OCCNC(=O)NC,?,1,9,18838*,-18,-8
O=C(/C=C/c1ccco1)NCC(=O)N/N=C/c1ccccc1[N+](=O)[O-],0,5,1,2089,2,25
Cc1ccc(CNC(=O)c2cc(C)nn2-c2ccccc2)cc1,0,8,1,4071,-2,21
Cc1ccc(N(Cc2cc3cc(C)ccc3[nH]c2=O)C(=O)c2cccs2)cc1,0,89*,-3,2232,-1,0
COc1ccc(CC(=O)O/N=C(\N)c2ccncc2)cc1,-1,2,-3,5844,-4,25
Cc1cccc2nc3c(nc12)-c1ccccc1C3=O,?,7,?,3347,-3,-23
O=C(NC(=S)Nc1ccc(N2CCCCC2)cc1)c1ccco1,3,1,2,20910*,-14,37
CC(C)CCNC(=O)CSc1nc2ccsc2c(=O)n1NC(=O)c1ccccc1,1,4,2,21825*,-3,14
CCCOc1ccc(-c2nc(=S)[nH][nH]2)cc1,?,6,-1,22693*,-3,-7
COc1ccc(C2CC(C(F)(F)F)n3nc(CO)c(Cl)c3N2)cc1OC (stereo not given),0,-14,-2,16477*,-1,21
Cc1ccnc(SC2CC(=O)N(c3ccc(C(C)C)cc3)C2=O)n1 (stereo not given),?,7,?,3805,8,51*
Cc1cc(NC(=O)CC(C)C)c(=O)n(Cc2c(F)cccc2Cl)c1,·,5,·,·,·,54*
COc1ccc(OC)c2c(C)cc(N3CCCN(C)CC3)nc12,-5,-16,-7,21960*,-1,4
CCOC(=O)c1c(NC(=O)CSc2nc3cc(Cl)ccc3s2)sc(C(C)=O)c1C,·,·,·,·,·,-4
CN(C)CCCN(C(=O)COc1ccccc1)c1nc2ccc(F)cc2s1,0,2,-2,4427,-3,11
O=C(NCCCn1ccnc1)c1cc2c(s1)CCCCC2,-5,9,-9,25451*,0,8
COc1ccc(C2CC(c3ccccc3)=NN2S(=O)(=O)c2ccc(C)cc2)c(OC)c1 (stereo not given),1,-17,30,20530*,20,10
COc1ccc(/C=C/C(=O)c2ccc[nH]2)c(OC)c1OC,4,0,18,4382,5,8
CC(=O)Nc1cccc(OCC(=O)Nc2ccccc2)c1,0,5,-3,7096,-14,33
CCC(=NCCO)c1c(O)n(-c2ccccc2)c(=O)[nH]c1=O,1,0,1,2882,9,0
SMILES,BoNT A protease,MazEF act,BoNT F protease,Autofluor counter,Anthrax LF inh2,VHR inh abs
CCOC(=O)C1CCN(Cc2cc(C(C)(C)C)c(O)c(C(C)(C)C)c2)CC1,0,-1,-5,4256,-4,-23
O=C(Cc1ccccc1)N1CCCC1c1ccccc1 (stereo not given),-2,4,-6,21410*,-2,12
COc1ccc(-c2cc3ccccc3oc2=O)cc1NC(=O)c1ccc([N+](=O)[O-])o1,0,4,1,23372*,1,28
COc1ccc(NC(=O)c2cc(Br)ccc2Cl)c([N+](=O)[O-])c1,0,6,-3,2792,0,-15
O=c1cc(N2CCc3ccccc3C2)[nH]c(=O)n1-c1ccccc1Cl,0,6,0,6143,-5,-2
O=C(Nc1nnc([C@H]2C[C@H](O)[C@@H](CO)O2)s1)c1cccc(Oc2ccccc2)c1,0,·,-5,2874,-7,·
COc1ccccc1CNC(=O)COC(=O)CNS(=O)(=O)c1ccc(C)cc1,1,1,-10,5390,-2,-20
COc1cccc(C(=O)Nc2ccc(-n3nncc3C(C)(C)C)cc2)c1,0,-3,-2,3967,4,31
CCN(CC)C1=NC(=[N+](CC)CC)c2ccccc21,14,9,17,17474*,-9,31
CC(C)(C)c1cc(=O)[nH]c(SCc2ccccc2)n1,1,0,4,4724,0,10
CC(C)C(=O)Nc1ccc(NC(=S)NC(=O)c2ccc([N+](=O)[O-])cc2)cc1,-2,-12,-4,23025*,-2,18
Nc1cccc(-n2nnnc2CN2CCOCC2)c1,0,4,-4,2394,1,-4
Cc1ccc(C)c(S(=O)(=O)NCc2ccc(C(=O)N3CCCCC3C)cc2)c1 (stereo not given),2,1,4,18934*,-12,30
O=C(NCC(F)(F)F)Nc1ccccn1,?,7,0,19809*,-2,12
CNCCCOc1ccc(C)cc1Br,?,-4,-3,20475*,-1,39
O=C(NC(Cc1ccccc1)c1ccc2c(c1)OCCCO2)c1ccccc1F (stereo not given),0,-1,1,10806,-1,52*
CC(=O)Nc1ccc(N(C(=O)Cc2c[nH]c3ccccc23)C(C(=O)NC2CCCCC2)c2ccco2)cc1 (stereo not given),0,-7,3,2129,1,-4
Cc1cc(C)cc(OCC(=O)N2CCCCCC2)c1,?,1,5,22007*,-6,-1
Cc1c(C(C)C)c(=O)n(-c2ccc(S(=O)(=O)NC3CCCCC3)cc2)n1C,-1,-1,1,4586,-4,7
O=C(NC(=O)c1cccc(OC(F)(F)C(F)F)c1)OC1CCS(=O)(=O)C1 (stereo not given),0,5,1,24101*,1,9
C[C@@H]1CNC(=O)c2c(C(=O)NCc3ccc(CNC(=O)OC(C)(C)C)cc3)ncn21,0,7,-8,2884,-6,·
O=C(NCCOc1ccccc1)C1CCCN1C(=O)c1cccs1 (stereo not given),1,-5,10,3973,6,·
COc1ccc(S(=O)(=O)NC(C)C(=O)Nc2ccc3c(c2)OCO3)cc1OC (stereo not given),0,6,0,3702,7,21
O=C(NC(=S)N1CCN(c2ccc([N+](=O)[O-])cc2)CC1)c1ccco1,-1,2,-3,2344,2,53*
